Compounds without any hit were thinned out: in the full panel of roughly 83,000, 20% have a hit.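 The test compound was applied at a single concentration to cells in 96-well plates for 48 hours, and percent growth was recorded.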 A number with no mark means an inactive call. The source made the active and inactive calls. The calls were made as follows: active = growth percent below 10; inactive = the rest.
Columns and labels:
Experiment in all cases: NCI-60 one-dose screen, 48 h (100 = growth as untreated, 0 = no growth, -100 = all killed)
HCT-15 colon = conditions: 10 µM unless noted
HT29 colon = conditions: 10 µM unless noted
SNB-75 CNS = conditions: 10 µM unless noted
SNB-19 CNS = conditions: 10 µM unless noted
U251 CNS = conditions: 10 µM unless noted
PC-3 prostate = conditions: 10 µM unless noted
SK-MEL-5 melanoma = conditions: 10 µM unless noted
UACC-62 melanoma = conditions: 10 µM unless noted
LOX IMVI melanoma = conditions: 10 µM
SK-MEL-28 melanoma = conditions: 10 µM unless noted

Compound | growth (HCT-15 colon) | growth (HT29 colon) | growth (SNB-75 CNS) | growth (SNB-19 CNS) | growth (U251 CNS) | growth (PC-3 prostate) | growth (SK-MEL-5 melanoma) | growth (UACC-62 melanoma) | growth (LOX IMVI melanoma) | growth (SK-MEL-28 melanoma)
OC(c1cc(-c2ccc(Cl)cc2)nc2c(Cl)cccc12)C1CCCCN1 (stereo not given) | -58.1% (active) | -86.3% (active) | -81.2% (active) | -69.9% (active) | -89% (active) | -94.4% (active) | -0.885% (active) | -75.9% (active) | -76.6% (active) | -94.6% (active)
CCCCCCCCCCCCCCCC[N+]1(C)CCCC1c1cccnc1 (stereo not given) | 77.9% | 15.1% | 37.1% | 29.1% | 16.7% | 8.08% (active) | 43.9% | 50.6% | 49.2% | 97%
O=C(c1ccccc1)N(CCCl)C(=O)N(CCCl)C(=O)c1ccccc1 | 99.4% | 97.4% | 98.8% | 90.5% | 102% | 88.5% | 96.2% | 93.8% | 88.2% | 106%
CCOC(=O)NC(/C=C/c1ccccc1)NC(=O)OCC | 105% | 101% | 96.6% | 98.4% | 94.5% | 96.9% | 106% | 97.7% | 99.8% | 105%
O=C1c2ccccc2Cc2cccc(Cl)c21 | 97.4% | 87.7% | 117% | 100% | 101% | 92.9% | 96.2% | 98.9% | 93.9% | 101%
CCN(CC)c1ccc(/C=C\C(=O)c2ccc(NC(C)=O)cc2)cc1 | 45.6% | 39.5% | -0.746% (active) | 61.5% | 41.9% | 71.9% | 97.4% | 78.5% | 74.1% | 82%
OCCOSCCO | 89% | 106% | 99.3% | 110% | 101% | 113% | 101% | 114% | 103% | 108%
CC1(C)N=c2cc3c(cc2N1c1ccc(Cl)cc1)=Nc1ccccc1N3c1ccc(Cl)cc1 | 33.2% | 60.4% | 1.77% (active) | 66.5% | 39.3% | 7.55% (active) | 37.8% | 69.1% | 40.5% | 86.6%
COC(=O)c1nc(=S)[nH]c(C(=O)OC)c1C(=O)c1ccc(Cl)c(Cl)c1 | 105% | 112% | 92.7% | 105% | 103% | 106% | 101% | 102% | 99.2% | 124%
O=C(c1ccccc1)C(Br)[N+](=O)[O-] (stereo not given) | 78.1% | 90.5% | 86.3% | 102% | 84.2% | 89.4% | 102% | 89.8% | 80.5% | 106%
CC1C(c2ccccc2)OCCN1C(=S)Nc1ccc(S(=O)(=O)N2CCCCC2)cc1 (stereo not given) | 97.2% | 87.5% | 100% | 102% | 93% | 97.7% | 88.7% | 88.9% | 58.9% | 108%
c1ccc(-c2cccc(-c3ccccn3)n2)nc1 | 28% | 26% | 49% | 27.9% | 14.5% | 31.2% | -50.8% (active) | 3.51% (active) | -0.708% (active) | 33%
Cn1ccc(=Nc2ccc(NC(=O)c3ccc(N=c4ccn(C)c5ccc([N+](=O)[O-])cc45)cc3)cc2)cc1 | 98.2% | 73% | -9.29% (active) | -5.19% (active) | -17.5% (active) | 44% | 89.8% | 70.1% | 56.2% | 87.3%
CCCCCCCCCCCCCCCc1ccc(C(=O)C[n+]2ccccc2)cc1 | -48.6% (active) | -39.3% (active) | -55% (active) | -84.1% (active) | -42.2% (active) | -90.7% (active) | -31.6% (active) | -27.6% (active) | -55.9% (active) | -14.5% (active)
CN(C)c1ccc(/C=C/c2cc[n+](C)c(/C=C/c3ccc(N(C)C)cc3)c2)cc1 | 19.5% | -7.82% (active) | 22.3% | 27% | 15.3% | 3.98% (active) | -95.6% (active) | 12.3% | 12.3% | 20.6%
CCCCCCCCCCCC1=NCCCN1CCCC | 91.7% | 86.1% | 102% | 101% | 100% | 89.1% | 95.8% | 96.7% | 77.1% | 103%
C[n+]1ccccc1C[n+]1ccccc1 | 110% | 103% | 101% | 104% | 109% | 91.4% | 105% | 105% | 114% | 98.3%
CCCCCCCCCCCC[n+]1ccc2ccccc2c1 | 25% | 0.914% (active) | -21% (active) | -19.8% (active) | -53.5% (active) | -34.1% (active) | -93.7% (active) | -62.1% (active) | -75% (active) | -28.6% (active)
COc1c(C)c2c(c(O)c1C/C=C(\C)CCC(=O)O)C(=O)OC2 | 20.7% | 13.3% | 48.1% | 42.3% | 18.3% | 40.3% | 23.6% | 41.7% | 12.1% | 31.3%
Nc1nc(-c2ccccc2)nc(N)c1N=O | 53.6% | 14.5% | 44.8% | 88.7% | 52.4% | 79.9% | 100% | 71.8% | 66.7% | 75.3%
CC1CC(C)(C)OB(OC(C)CC(C)(C)OB2OC(C)CC(C)(C)O2)O1 (stereo not given) | 104% | 99.2% | 115% | 104% | 94.2% | 97.5% | 101% | 106% | 93.7% | 104%
O=C(c1ccccc1)c1ccc(O)c2ncccc12 | 25.7% | 96.1% | 58.7% | 38.4% | 28.4% | 32.2% | 26.8% | 33.9% | 31.4% | 68%
CN(C)c1ccc(/C=C/c2ccnc3ccccc23)cc1 | 26.8% | 4.25% (active) | 22.4% | 51.7% | 38.3% | 53% | 33% | 34.4% | 38.3% | 71.8%
O=[N+]([O-])c1ccc(N2CCN(Cc3ccccc3)CC2)c2c1no[n+]2[O-] | -52.8% (active) | -70.4% (active) | 68.4% | 37.3% | -47.8% (active) | -31.4% (active) | 38.1% | 4.15% (active) | -36.3% (active) | 77%
O=C(NOC(=O)c1ccccc1)c1ccccc1 | 101% | 110% | 108% | 109% | 105% | 90.2% | 105% | 109% | 100% | 119%
O=S(=O)(O)c1cnccn1 | 103% | 94.7% | 92.9% | 104% | 102% | 82.6% | 104% | 99.4% | 98% | 107%
Nc1cccc2cccc([N+](=O)[O-])c12 | 105% | 106% | 81.8% | 102% | 101% | 103% | 111% | 98.9% | 105% | 96.4%
CC(C)c1ccc(C(=O)OC2CCCC2)cc1 | 95.3% | 113% | 90.4% | 102% | 109% | 89.9% | 98.7% | 97.7% | 95% | 108%

From PubChem BioAssay (NCI)
